The target of one test is POU1 (OCT1 POU domain) (human, UniProt P14859 260-458). Put plainly: EMSA-SELEX-seq; no BOB1; 20 mM Tris-HCl pH 7.6, 140 mM NaCl, 10% glycerol, 0.5 mM EDTA, 0.05% Triton X-100, 0.1 mg/mL BSA, 0.1 mg/mL poly(dI-dC), 5 mM DTT, room temperature, 20 min; high values mean tight binding. The note with it: protein: recombinant; dsDNA, one strand shown. The essentials: (§1)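 Binding preference is reported as the percentage of sequenced 8-mers that match a motif pattern. Tagged POU-domain proteins were made in E. coli BL21, purified under denaturing conditions and renatured. A 30 ng portion was combined with 300 ng of a PCR-amplified double-stranded random 35-nt library, with or without 28 ng coactivator protein, in 20 μL Tris–HCl pH 7.6 binding buffer for 20 min at RT. Complex bands were excised from native 6% PAGE, eluted and PCR-amplified over four rounds before Illumina sequencing.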
In general terms: A gel shift assay detects complexes by their altered migration in electrophoresis.

The target of a further test is T1, POU2 (OCT2 POU domain) (human, UniProt P09086 175-386).
T1 sequence: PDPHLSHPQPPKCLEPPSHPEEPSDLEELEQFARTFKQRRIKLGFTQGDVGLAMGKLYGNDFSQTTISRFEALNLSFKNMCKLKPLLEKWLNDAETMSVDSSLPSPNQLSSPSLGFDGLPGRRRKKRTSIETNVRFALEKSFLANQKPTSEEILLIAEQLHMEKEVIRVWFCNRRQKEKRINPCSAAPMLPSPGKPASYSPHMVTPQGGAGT
The description is as above. The note with it: protein: recombinant; dsDNA, one strand shown. The essentials:
as §1

The target in test [1] is POU1 (OCT1 POU domain);BOB1 (OBF1, OCA-B) (human;human, UniProt P14859;Q16633 260-458;1-256, |). Nature of the test: EMSA-SELEX-seq; with BOB1 (ternary complex band); 20 mM Tris-HCl pH 7.6, 140 mM NaCl, 10% glycerol, 0.5 mM EDTA, 0.05% Triton X-100, 0.1 mg/mL BSA, 0.1 mg/mL poly(dI-dC), 5 mM DTT, room temperature, 20 min; high values mean tight binding. Conditions: protein: recombinant;recombinant; copies: 1;1; dsDNA, one strand shown. The essentials: as §1

The target of test [2] is T2, POU2 (OCT2 POU domain);BOB1 (OBF1, OCA-B) (human;human, UniProt P09086;Q16633 175-386;1-256, |).
T2 sequence 1: T1 sequence
T2 sequence 2: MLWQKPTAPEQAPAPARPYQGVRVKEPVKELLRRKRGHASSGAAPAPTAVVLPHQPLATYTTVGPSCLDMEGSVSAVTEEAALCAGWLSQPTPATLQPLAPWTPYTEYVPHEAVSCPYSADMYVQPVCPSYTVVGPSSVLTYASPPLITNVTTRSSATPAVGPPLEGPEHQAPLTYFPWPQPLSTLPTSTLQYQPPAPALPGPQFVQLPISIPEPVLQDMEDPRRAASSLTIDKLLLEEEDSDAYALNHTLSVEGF
Described as above. The note with it: protein: recombinant;recombinant; copies: 1;1; dsDNA, one strand shown. In short, it runs like this: as §1

POU1 (OCT1 POU domain), sequence (P14859 260-458): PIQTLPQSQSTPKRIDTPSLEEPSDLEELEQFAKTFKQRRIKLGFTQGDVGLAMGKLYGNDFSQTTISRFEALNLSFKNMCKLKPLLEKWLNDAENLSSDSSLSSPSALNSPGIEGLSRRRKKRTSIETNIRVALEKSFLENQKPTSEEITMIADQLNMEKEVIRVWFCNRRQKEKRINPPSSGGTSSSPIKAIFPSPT

Consider AGATGAAT, for which the binding signal is 0.119 % of ANNNNAAN 8-mers in the test with POU1 (OCT1 POU domain), 0.171 % of ANNNNAAN 8-mers with POU2 (OCT2 POU domain), 0.0765 % of ANNNNAAN 8-mers in test [1] and 0.09 % of ANNNNAAN 8-mers in test [2].
Turning to ATCCCAAC, the binding signal was 0.0137 % of ANNNNAAN 8-mers with POU1 (OCT1 POU domain), 0.0213 % of ANNNNAAN 8-mers with POU2 (OCT2 POU domain), 0.0172 % of ANNNNAAN 8-mers in test [1] and 0.014 % of ANNNNAAN 8-mers in test [2].
The corresponding values for AAACCAAC are 0.0206 % of ANNNNAAN 8-mers, 0.0104 % of ANNNNAAN 8-mers, 0.0199 % of ANNNNAAN 8-mers and 0.0215 % of ANNNNAAN 8-mers.
As to ACCTAAAC, the binding signal was 0.013 % of ANNNNAAN 8-mers in the test with POU1 (OCT1 POU domain), 0.0178 % of ANNNNAAN 8-mers with POU2 (OCT2 POU domain), 0.0211 % of ANNNNAAN 8-mers in test [1] and 0.0223 % of ANNNNAAN 8-mers in test [2].
The matching figures for ATGAAAAT: 0.373 % of ANNNNAAN 8-mers, 0.304 % of ANNNNAAN 8-mers, 0.619 % of ANNNNAAN 8-mers and 0.518 % of ANNNNAAN 8-mers.
The corresponding values for AATGCAAC are 0.0435 % of ANNNNAAN 8-mers, 0.0409 % of ANNNNAAN 8-mers, 0.046 % of ANNNNAAN 8-mers and 0.0413 % of ANNNNAAN 8-mers.
The corresponding values for ATGTCAAA are 0.0744 % of ANNNNAAN 8-mers, 0.0673 % of ANNNNAAN 8-mers, 0.0745 % of ANNNNAAN 8-mers and 0.0652 % of ANNNNAAN 8-mers.
Take AACTCAAA: the binding signal in the test with POU1 (OCT1 POU domain) was 0.0397 % of ANNNNAAN 8-mers; with POU2 (OCT2 POU domain) it was 0.0368 % of ANNNNAAN 8-mers; in test [1], 0.0445 % of ANNNNAAN 8-mers; in test [2] it was 0.0231 % of ANNNNAAN 8-mers.
With ATGGGAAG, the binding signal with POU1 (OCT1 POU domain) was 0.0652 % of ANNNNAAN 8-mers; with POU2 (OCT2 POU domain), 0.0696 % of ANNNNAAN 8-mers; in test [1] it was 0.0683 % of ANNNNAAN 8-mers; in test [2], 0.0735 % of ANNNNAAN 8-mers.
The corresponding values for AGAATAAA are 0.161 % of ANNNNAAN 8-mers, 0.182 % of ANNNNAAN 8-mers, 0.0757 % of ANNNNAAN 8-mers and 0.0892 % of ANNNNAAN 8-mers.
Consider AGGCCAAC, for which the binding signal was 0.0107 % of ANNNNAAN 8-mers in the test with POU1 (OCT1 POU domain), 0.0115 % of ANNNNAAN 8-mers with POU2 (OCT2 POU domain), 0.0113 % of ANNNNAAN 8-mers in test [1] and 0.0157 % of ANNNNAAN 8-mers in test [2].
As to ACGTCAAG, the binding signal with POU1 (OCT1 POU domain) was 0.0191 % of ANNNNAAN 8-mers; with POU2 (OCT2 POU domain), 0.0253 % of ANNNNAAN 8-mers; in test [1] it was 0.0203 % of ANNNNAAN 8-mers; in test [2], 0.0198 % of ANNNNAAN 8-mers.
The corresponding values for ATAGCAAT are 0.0515 % of ANNNNAAN 8-mers, 0.0495 % of ANNNNAAN 8-mers, 0.0445 % of ANNNNAAN 8-mers and 0.0487 % of ANNNNAAN 8-mers.
The corresponding values for ATCGCAAG are 0.0179 % of ANNNNAAN 8-mers, 0.0219 % of ANNNNAAN 8-mers, 0.023 % of ANNNNAAN 8-mers and 0.0206 % of ANNNNAAN 8-mers.
The matching figures for ATCAAAAC: 0.0465 % of ANNNNAAN 8-mers, 0.0443 % of ANNNNAAN 8-mers, 0.0539 % of ANNNNAAN 8-mers and 0.0347 % of ANNNNAAN 8-mers.
In the case of ACGTTAAT, the binding signal is 0.112 % of ANNNNAAN 8-mers with POU1 (OCT1 POU domain), 0.163 % of ANNNNAAN 8-mers with POU2 (OCT2 POU domain), 0.073 % of ANNNNAAN 8-mers in test [1] and 0.102 % of ANNNNAAN 8-mers in test [2].
The corresponding values for ACGTTAAG are 0.037 % of ANNNNAAN 8-mers, 0.0414 % of ANNNNAAN 8-mers, 0.039 % of ANNNNAAN 8-mers and 0.0405 % of ANNNNAAN 8-mers.
As for ATCCTAAC, the binding signal with POU1 (OCT1 POU domain) was 0.0172 % of ANNNNAAN 8-mers; in the test with POU2 (OCT2 POU domain) it was 0.0299 % of ANNNNAAN 8-mers; in test [1], 0.023 % of ANNNNAAN 8-mers; in test [2] it was 0.0355 % of ANNNNAAN 8-mers.
In the case of AAGCCAAT, the binding signal with POU1 (OCT1 POU domain) is 0.0282 % of ANNNNAAN 8-mers; with POU2 (OCT2 POU domain), 0.0247 % of ANNNNAAN 8-mers; in test [1], 0.0261 % of ANNNNAAN 8-mers; in test [2] it was 0.0272 % of ANNNNAAN 8-mers.
The corresponding values for ACGGCAAT are 0.0332 % of ANNNNAAN 8-mers, 0.0368 % of ANNNNAAN 8-mers, 0.0336 % of ANNNNAAN 8-mers and 0.0289 % of ANNNNAAN 8-mers.
Consider ACATTAAT, for which the binding signal with POU1 (OCT1 POU domain) is 0.165 % of ANNNNAAN 8-mers; in the test with POU2 (OCT2 POU domain), 0.215 % of ANNNNAAN 8-mers; in test [1] it was 0.0777 % of ANNNNAAN 8-mers; in test [2], 0.102 % of ANNNNAAN 8-mers.
The matching figures for AGCTGAAA: 0.0267 % of ANNNNAAN 8-mers, 0.0293 % of ANNNNAAN 8-mers, 0.0261 % of ANNNNAAN 8-mers and 0.0239 % of ANNNNAAN 8-mers.
For the sequence ATCTCAAG, the binding signal with POU1 (OCT1 POU domain) was 0.0313 % of ANNNNAAN 8-mers; with POU2 (OCT2 POU domain), 0.0368 % of ANNNNAAN 8-mers; in test [1], 0.039 % of ANNNNAAN 8-mers; in test [2], 0.0413 % of ANNNNAAN 8-mers.
The corresponding values for AACATAAG are 0.0694 % of ANNNNAAN 8-mers, 0.0731 % of ANNNNAAN 8-mers, 0.041 % of ANNNNAAN 8-mers and 0.0396 % of ANNNNAAN 8-mers.

The record behind these values is article PMC10812921, “Transcriptional Coactivator BOB1 (OBF1, OCA-B) Modulates the Specificity of DNA Recognition by the POU-Domain Factors OCT1 and OCT2 in a Monomeric Configuration”.
